The text below walks through data of the supplement of paper PMC3484114.

Several values for one entry are separate records, joined by “and”; a condition that tells them apart may be missing. Equal values may be shown once. ± gives the standard deviation.

The experiment relates to OVCAR-3-derived ovarian cancer stem-like cells (spheroids). Briefly: cell growth relative to untreated control; higher = more growth (less inhibition). Particulars: 2.29 µM; 96 h. The method, boiled down: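 Viability of stem-like cells from OVCAR-3 spheroids was assessed with TOX8 resazurin fluorescence at ex 560/em 590 nm. The cells had been trypsin-dissociated, seeded at 50,000 cells/mL in stem cell medium in ultra-low attachment 96-well plates and preincubated 24 h, then treated with compounds at 2.29 uM for 96 h at 37°C, 5% CO2, in 4 replicate wells, with fluorescence read after 4 h. Results were converted to percent growth against untreated wells after blank subtraction and Grubbs outlier removal.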
Take `Cc1c2ccncc2c(C)c2c1sc1ccccc12`: the cell growth was 120 ± 13%. Then `Cc1ccc(S(=O)(=O)SC/C=C/CSS(=O)(=O)c2ccc(C)cc2)cc1`, with 113 ± 25%; and `COc1cc(C(O)CCBr)c(OC)cc1C` (centres undefined), with 86.9 ± 26%. Then `COCC(=O)OC1CCn2c1nc1c2C(=O)C(C)=C(NC(C)=O)C1=O` (centres undefined), with 76.1 ± 12%; and `[Mo]`, with 97% and 106%; and `Cc1cc2c(c3oc(C4(C)OC4C4OC4C)cc(=O)c13)C(=O)c1c(O)c(C3CC(C)(N(C)C)C(O)C(C)O3)cc(C3CC(N(C)C)C(O)C(C)O3)c1C2=O` (centres undefined), with 47.6 ± 40%.

The molecule `OCCNCN(CNCCO)c1nc(N(CNCCO)CNCCO)nc(N(CNCCO)CNCCO)n1` yielded a cell growth of 126 ± 24%. With `CC1=CC(=O)c2cccc(NC3=NCCO3)c21` the figure was 92.8 ± 25%. Then `CN(C)c1ccc2c(SCC(=O)OCC(=O)[C@@]3(O)CC[C@H]4[C@@H]5CCC6=CC(=O)C=C[C@]6(C)[C@H]5C(=O)C[C@@]43C)c3ccc(N(C)C)cc3nc2c1`, with 59.1 ± 8.1%. Then `NC(=O)c1c([N+](=O)[O-])cc(C(F)(F)F)cc1[N+](=O)[O-]`, with 63.9 ± 13%; and `CCC(C#N)(c1ccccc1)N(CCc1ccccc1)C(=O)c1ccccc1` (centres undefined), with 129 ± 28%. The molecule `CN(C)CCOc1ccc(I)cc1Cc1ccccc1` showed a cell growth of 74.4 ± 31%.

For `CN(C)c1ccc(/C=C/C(=O)c2ccccc2)cc1Br`, the cell growth is 114 ± 9.2%. Then `Cc1cc(N(C)C)ccc1N=Nc1ccc2ncccc2c1`, with 83.2 ± 6.3%. With `O=c1[nH]c(=O)n(C2OC(CO)C(O)C2O)cc1F` (centres undefined) the figure was 19.2 ± 4.6%; with `Cc1nn(-c2ccccc2)c2c1CC(=O)Nc1ccccc1-2`, 114 ± 32%; with `NC(=S)NN=Cc1ncccc1O`, 95.3 ± 16%. Then `O=C1C=C(Nc2ccccc2C(=O)CC(=O)C(=O)Nc2ccc(Cl)cc2)c2ccccc2C1=O`, with 49.4 ± 15%; and `C[C@@H]1C[C@H]2OC(=O)[C@@]3(C)CCC[C@@](C)([C@@H]23)[C@@]1(O)CCc1ccoc1`, with 59.6 ± 12%. In turn, `NC(N)=NCCCS(=O)(=O)Nc1ccc(Nc2c3ccccc3nc3cc([N+](=O)[O-])ccc23)cc1` displayed a cell growth of 127 ± 32%.

On to `COc1ccc(CCN(C)CCCC(C#N)(c2ccc(OC)c(OC)c2)C(C)C)cc1OC` (centres undefined), for which the cell growth came out at 115 ± 16%. The molecule `CC1C(Oc2c(-c3ccc(O)c(O)c3)oc3c(O)cc(O)cc3c2=O)OC(O)C(O)C1O` (centres undefined) registered a cell growth of 77.6 ± 18%. Then `O=C1Nc2ccc(Br)cc2/C1=C\C(=O)c1ccccc1`, with 96.9 ± 11%; and `CC(C)C1(Cl)CCC2C3(C)CCCC(C)(C(=O)O)C3CC(Cl)C2(Cl)C1Cl` (centres undefined), with 94.6 ± 30%; and `CC1=C(O)c2ccccc2C(=O)C1=O`, with 91.9 ± 56%.

In the case of `C=C1C(=O)OC2C1CC1OC2C(C)CCC/C(C)=C\CCC1(C)O` (centres undefined), the cell growth turned out to be 115 ± 10%. With `COc1cc2c(c(OC)c1OC)-c1c(cc3c(c1OC)OCO3)CC(C)C(C)(O)C2OC(=O)c1ccccc1` (centres undefined) the figure was 130 ± 29%; with `O=C(CC1(O)C(=O)Nc2c(Cl)ccc(Cl)c21)c1ccc(Cl)cc1Cl` (centres undefined), 123 ± 11%. In turn, `O=C1C(=O)c2ccccc2C(O)=C1CC=C(Cl)Cl` showed a cell growth of 92.3 ± 30%. Take `N#CCCN(CCC#N)c1ccc(/C=C2/N=C(c3cc([N+](=O)[O-])ccc3Cl)OC2=O)cc1`: the cell growth is 114 ± 40%. With `COc1ccc(C=CC(=O)Oc2cc(O)cc(O)c2)cc1` the figure was 99.6 ± 16%; with `COc1cccc(/C=N\NC(=O)C(C)SC(C)C(=O)N/N=C/c2cccc(OC)c2)c1` (centres undefined), 100 ± 33%.

As to `CC(CN(C)C)C(=O)c1ccccc1C(=O)O` (centres undefined), the cell growth was 92.7 ± 31%.

On to `CCN(CC)CCCC(C)Nc1ccnc(/C=C/c2ccc(Cl)cc2)c1` (centres undefined), for which the cell growth came to 84.6 ± 25%. With `COc1cc2c[n+](C)c3c4cc5c(cc4ccc3c2cc1OC)OCO5`, the cell growth worked out at 48.7 ± 21%. Regarding `O=c1ncccn1C1OC(CO)C(O)C1F` (centres undefined), the cell growth was found to be 113 ± 22%.

Take `Clc1ccccc1C(c1ccccc1)(c1ccccc1)n1ccnc1`: the cell growth was 106 ± 13%.

In the case of `Nc1ccc(S(=O)(=O)Nc2cnc3c(Cl)cccc3n2)cc1`, the cell growth stood at 100 ± 15%. With `CC(C)=CCC1=C(O)c2ccccc2C(=O)C1=O` the figure was 109 ± 28%.
